In PubChem BioAssay:
Measured potencies and affinities stand elsewhere. Results filed as inconclusive are left out. Active and inactive are the calls of the source. Unless noted, no rule for the calls is given here.

How the values were obtained:
[1] = CMV-driven luciferase expression suppression in HEK293 – cell-based, luminescence, dry powder, counter-screen for Pax8 inhibitor project, dose response (AID 743020;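 active = signal-lowering compounds whose fitted half-maximal concentration is at or below twice the top tested dose in every run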;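 also: HEK293 cells stably expressing the CMV luciferase reporter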)
[2] = general cell-killing toxicity readout – plate reader, dry powder samples, cytotoxicity control for PAX8 inhibitor project, dose response (AID 743021)
[3] = IGROV1 cell killing – plate reader, dry powder samples, PAX8 inhibitor project, dose response (AID 743043);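 also: more negative means fewer viable cells or more cytotoxicity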
[4] = OVCAR-3 cell viability loss – plate reader, dry powder samples, PAX8 inhibitor project, dose response (AID 743044); settings: max activity: at 35 µM, active compounds read low unless noted
[5] = toxicity toward immortalized ovarian surface epithelium – cell-based, plate reader, dry powder samples, cytotoxicity control for PAX8 inhibitor project, dose response (AID 743045);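 also: 0% = neutral control median and -100% = positive control median; more negative values mean more cell killing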
[6] = A2780 cell killing – plate reader, dry powder samples, cytotoxicity control, dose response (AID 743046);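 also: 0% = neutral control wells and -100% = cytotoxic reference compound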
[7] = OVCAR8 cell viability loss – plate reader, dry powder samples, PAX8 project, dose response (AID 743197)
[8] = toxicity toward HepG2 liver cells – cell-based, plate reader, cherry-pick, antagonist series, cytotoxicity control, dose response (AID 743416);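 also: 0% = neutral control wells and -100% = positive control wells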

Measured: max activity

CCOc1ccc(C(CN2CCOCC2)C(C)=O)cc1OC (centres undefined)
inactive: [1] | [2]

COc1ccc(/C=N/NC(=O)c2[nH]c3ccc(Br)cc3c2-c2ccccc2)cc1
inactive: [1] | [2]

C[C@@H]1CN([C@H](C)CO)S(=O)(=O)c2ccc(C#CC3CCCC3)cc2O[C@@H]1CN(C)C(=O)Cc1ccncc1
inactive: [1] | [2] | [3] | [4] 16.7% [at 0.5 µM, active compounds read low] | [5] | [6] | [7]

C[C@@H]1CCCCO[C@H](CN(C)Cc2ccc(C(F)(F)F)cc2)[C@H](C)CN([C@@H](C)CO)C(=O)c2cc(NS(=O)(=O)c3cccs3)ccc2O1
inactive: [1] | [2] | [3] | [4] -8.64% [at 0.5 µM, active compounds read low] | [5] | [6] | [7]

Cc1noc(C)c1S(=O)(=O)N(C)C[C@@H]1OCCCC[C@H](C)Oc2ccc(NS(=O)(=O)c3ccc(Cl)cc3)cc2C(=O)N([C@H](C)CO)C[C@@H]1C
inactive: [1] | [2] | [3] | [4] -11.5% [at 0.5 µM, active compounds read low] | [5] | [6] | [7]

C[C@@H]1CCCCO[C@@H](CN(C)C(=O)Nc2cccc3ccccc23)[C@H](C)CN([C@H](C)CO)C(=O)c2cc(NS(=O)(=O)c3ccccc3)ccc2O1
inactive: [1] | [2] | [3] | [4] 28.6% [at 2.1 µM, active compounds read low] | [5] | [6]

Nc1nnnn1/N=C/C(Br)=C/c1ccccc1
inactive: [1] | [2]

C=C(C)c1nc(Oc2ccccc2)nc(Oc2ccccc2)n1
inactive: [1] | [2]

COc1cccc(S(=O)(=O)N2CC[C@H]3[C@@H](CO)N(C)c4ccc(C#Cc5ccc(F)cc5)cc4[C@H]32)c1
inactive: [1] | [2] | [3] | [4] -17.2% | [5] | [6] | [7]

Cn1c(CCN2CCCC2)nc2cc(NS(=O)(=O)c3ccccc3)ccc21
inactive: [1] | [2]

O=C(Nc1ccc(Cl)c(Cl)c1)N[C@@H]1CC[C@H](CCn2cc(C3CCCCC3)nn2)O[C@H]1CO
inactive: [1] | [2] | [3] | [4] -6.27% [at 16 µM, active compounds read low] | [5] | [6] | [7]

Cc1ccc(NC(=O)Cn2ncc(Cl)c(Cl)c2=O)cc1S(=O)(=O)N1CCCCC1
inactive: [1] | [2]

O=C(Nc1cccc(NC(=O)c2cccs2)c1)c1ccc([N+](=O)[O-])o1
inactive: [1] | [2]

COc1ccc(C2=NNC(=Nc3cc(S(=O)(=O)N(C)C)ccc3C)SC2)c(OC)c1
inactive: [1] | [2]

C[C@@H]1CN([C@H](C)CO)C(=O)c2cc(NC(=O)Nc3ccc(F)cc3)ccc2O[C@@H](C)CCCCO[C@@H]1CN(C)Cc1ccc2c(c1)OCO2
inactive: [1] | [2] | [3] | [4] -19.6% [at 4.2 µM, active compounds read low] | [5] | [6]

CC1(Cc2ccc(OC(F)(F)F)cc2)C(=O)Nc2ccc(S(=O)(=O)NC3CCCCC3)cc21 (centres undefined)
inactive: [1] | [2]

COc1ccc(NC(=O)Nc2ccc3c(c2)CC(=O)N([C@H](C)CO)C[C@@H](C)[C@@H](CN(C)Cc2ccc(Oc4ccccc4)cc2)O3)cc1
inactive: [1] | [2] | [3] | [4] -8.95% [at 16 µM, active compounds read low] | [5] | [6] | [7]

COc1ccc(F)cc1-c1cc(NC=O)c2ncc(-c3cc(OC)c(OC)c(OC)c3)n2c1
inactive: [1] | [2]

OCCCNc1nccc(-c2cc(Nc3cccc(Cl)c3)ncn2)n1
inactive: [1] | [2]

O=C(Nc1cccc(Cl)c1)Nc1nnc(-c2ccncc2)s1
inactive: [1] | [2]

CCCNC(=O)Nc1ccc2c(c1)OC[C@H](C)N(Cc1ccc(-c3ccccn3)cc1)C[C@@H](C)[C@@H](OC)CN(C)C2=O
inactive: [1] | [2] | [3] | [4] 60.3% | [5] | [6]

C[C@@H]1CCCCO[C@H](CN(C)Cc2ccc(Cl)c(Cl)c2)[C@H](C)CN([C@@H](C)CO)C(=O)c2cc(NC(=O)Nc3ccccc3)ccc2O1
inactive: [1] | [2] | [3] | [4] 4.55% | [5] | [6] | [7]

C[C@@H]1CN([C@@H](C)CO)C(=O)Cc2cc(NC(=O)CCC(F)(F)F)ccc2O[C@H]1CN(C)Cc1ccc(-c2ccccc2)cc1
inactive: [1] | [2] | [3] | [4] -2.75% [at 16 µM, active compounds read low] | [5] | [6] | [7]

C[C@H]1CN([C@@H](C)CO)C(=O)c2cc(NS(=O)(=O)c3ccccc3)ccc2O[C@@H]1CN(C)Cc1ccc(Oc2ccccc2)cc1
inactive: [1] | [2] | [3] | [4] -20.4% [at 8 µM, active compounds read low] | [5] | [7]

CN1c2ccc(-c3cccc(F)c3)cc2[C@@H]2[C@@H](CCN2C(=O)Cc2ccccc2)[C@@H]1CO
inactive: [1] | [2] | [3] | [4] 21.5% | [5] | [6]

C[C@@H]1CCCCO[C@H](CN(C)Cc2ccc(C(F)(F)F)cc2)[C@H](C)CN([C@H](C)CO)C(=O)c2cc(NS(=O)(=O)c3cccs3)ccc2O1
inactive: [1] | [2] | [3] | [4] 29.1% [at 0.26 µM, active compounds read low] | [5] | [6] | [7]

COc1ccc(-c2ccc(C3[C@@H]4CN(C(=O)Nc5cccc(F)c5)C[C@H]3N4)cc2)cc1 (some centres undefined)
inactive: [1] | [5] | [6]

C[C@H](CO)N1C[C@H](C)[C@H](CN(C)S(=O)(=O)c2ccc(Cl)cc2)OCCCC[C@H](C)Oc2ccc(NC(=O)Nc3ccc(C(F)(F)F)cc3)cc2C1=O
inactive: [1] | [3] | [5] | [7]

CCCn1c(C)cc(C(=O)CN2C(=O)c3ccccc3S2(=O)=O)c1C
not listed: [5] | [7]
inactive: all other assays above

COc1ccc(CCNc2nnc(Sc3nnnn3-c3ccccc3)s2)cc1OC
inactive: [2]

Cc1ccsc1/C=N/Nc1cccc(C(=O)O)c1
inactive: [1] | [2] | [8]

COc1ccc(S(=O)(=O)Nc2ccc3c(c2)C(=O)N([C@@H](C)CO)C[C@H](C)[C@@H](CN(C)Cc2ccc(C(F)(F)F)cc2)OCCCC[C@H](C)O3)cc1
inactive: [1] | [2] | [5] | [6]

Cc1noc(C)c1S(=O)(=O)N(C)C[C@H]1OCCCC[C@@H](C)Oc2ccc(NS(=O)(=O)c3ccc(Cl)cc3)cc2C(=O)N([C@@H](C)CO)C[C@@H]1C
inactive: [1] | [2] | [3] | [5]

C[C@@H]1CN([C@@H](C)CO)C(=O)Cc2cc(NC(=O)NC3CCCCC3)ccc2O[C@@H]1CN(C)Cc1ccc(-c2ccccc2)cc1
inactive: [1] | [2] | [3] | [4] 0% [active compounds read low] | [5] | [7]

COc1cccc(-c2ccc([C@H]3[C@@H](CO)N(C(=O)Cc4ccccc4)[C@H]3C#N)cc2)c1
inactive: [1] | [2] | [3] | [5] | [7]

Cc1cc(C(C)(C)C)cc(C)c1Cn1c2[n+](c3ccc(C(F)(F)F)cc31)CCCCC2
inactive: [2]

COc1cc(C2C3=C(COC3=O)Oc3cc4c(cc32)OCO4)cc(OC)c1O (centres undefined)
inactive: [2]

Cc1ccccc1CNC(=O)C1CCCN(c2nnc(C)c3c(C)n(-c4ccccc4)nc23)C1 (centres undefined)
inactive: [1] | [2] | [6]

C[C@H]1CCCCO[C@H](CN(C)Cc2ccc(C(F)(F)F)cc2)[C@@H](C)CN([C@@H](C)CO)C(=O)c2cc(NC(=O)c3ccccc3)ccc2O1
inactive: [1] | [2] | [5] | [6] | [7]

N#C[C@@H]1[C@H](c2ccc(C#CC3CCCCC3)cc2)[C@H](CO)N1S(=O)(=O)c1ccccc1
inactive: [1] | [2] | [5] | [6] | [7]

C[C@@H]1CN([C@@H](C)CO)C(=O)c2cc(NC(=O)c3ccccc3)ccc2O[C@@H](C)CCCCO[C@@H]1CN(C)Cc1ccc(C(F)(F)F)cc1
inactive: [1] | [2] | [3] | [5] | [6]

C[C@H]1CCCCO[C@@H](CN(C)Cc2ccc(C(F)(F)F)cc2)[C@@H](C)CN([C@@H](C)CO)C(=O)c2cc(NC(=O)c3ccccc3)ccc2O1
inactive: [1] | [2] | [5] | [6]

CCN(CC(=O)Nc1c(F)cccc1F)C(=O)c1cc(S(=O)(=O)N(C)C)ccc1N1CCCC1
inactive: [1] | [2] | [4] | [5] | [6]

Cn1nnnc1Sc1ncnc2scc(-c3cccc(S(C)(=O)=O)c3)c12
inactive: [2]

O=C1c2cccc3cc([N+](=O)[O-])cc(c23)C(=O)N1CCN1CCCC1
inactive: [2]

COc1ccc(C)cc1NS(=O)(=O)c1ccc(-c2cnc(C3CC3)o2)cc1
inactive: [2]

Cc1ccc(S(=O)(=O)Nc2ccc3c(c2)CC(=O)N([C@H](C)CO)C[C@H](C)[C@H](CN(C)S(=O)(=O)c2ccc(F)cc2)O3)cc1
not listed: [4] | [8]
inactive: all other assays above

C[C@H](CO)N1C[C@H](C)[C@H](CN(C)Cc2ccc(C(F)(F)F)cc2)OCCCC[C@H](C)Oc2ccc(NS(=O)(=O)c3ccccc3)cc2C1=O
inactive: [1] | [5] | [6]
